# Compound activity deposited in PubChem by National Center for Advancing Translational Sciences (NCATS).
# GPT2 inhibitor: Primary qHTS assay for inhibitors of Glutamate pyruvate transaminase 2 (GPT2); Potency, µM (titrated, usually from 57.7 µM), inactives show at the top dose activity change, negative = inhibition, actives largely listed as inhibitors; AID 1671188, 2021; Recombinant GPT2, coupled pyruvate oxidase/HRP Amplex Red fluorescence; 0.25% of 100,000 active; Alanine aminotransferase 2 (Homo sapiens), Q8TD30; also: nearly all actives have a fitted effect of over 60% in size
#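 Recombinant GPT2 (10ng/uL) with 250uM a-KG and 2mM L-alanine, 30 min at room temperature, in HEPES pH 7.5 buffer. Pyruvate detected by pyruvate oxidase/HRP/Amplex Red fluorescence after 30 min in the dark; AOA (50uM) as positive control.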
# Luciferase inh: Firefly luciferase inhibition profiling of diverse chemical library using quantitative high-throughput screening | Luciferin 4-monooxygenase (Photinus pyralis), P08659 | purified P. pyralis luciferase, luminescence, biochemical | Potency, µM (titrated, usually from 115 µM), actives largely listed as inhibitors | 2.5% of 76,000 active | AID 1347043, 2019; also: nearly all actives have a fitted effect of over 65% in size
#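 Biochemical qHTS: compound (6-point titration) added to 10uM D-luciferin plus 10uM ATP in Tris acetate pH 7.5 buffer with Mg, Tween-20 and BSA, then purified enzyme at 10nM; light output imaged.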
# 3T3 cytotox: Cytotoxic Profiling in NIH 3T3 Cell Line of Diverse Libraries Using Quantitative High-Throughput Screening. NIH 3T3 viability, CellTiter-Glo ATP luminescence, 48-72 h. Potency, µM (titrated, usually from 96.7 µM), inactives show top-dose activity change, negative = cytotoxicity, usual class: inhibitors. 4.3% of 94,000 active. AID 1345082, 2018; also: nearly all actives have a fitted effect of over 55% in size
#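 First NIH 3T3 cells are plated at 400 cells/well; next compound is pinned in; then plates incubate 48 or 72 hr at 37 °C; finally CellTiter-Glo is added and luminescence read after 10 min.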
# HEK293 tox: Cytotoxic Profiling in HEK 293 Cell Line of Diverse Libraries Using Quantitative High-Throughput Screening | HEK 293 viability, ATP luminescence (CellTiter-Glo), 48-72 h | Potency, µM (titrated, usually from 115 µM), for inactives: at the highest dose activity change, negative = cytotoxicity, most hits filed as inhibitors | 6.6% of 94,000 active | AID 1345083, 2018; also: nearly all actives have a fitted effect of over 60% in size
#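 HEK 293 cells at 250 cells/well were exposed to compounds by pintool transfer for 48 or 72 hr at 37 degree Celsius, 5% CO2. Viability was read as ATP-coupled luminescence with CellTiter-Glo after 10 min at room temperature.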
# NPR1 antag: Natriuretic polypeptide receptor (hNpr1) antagonism - Primary qHTS; HEK293 hNpr1 GloSensor cGMP, ANP-stimulated luminescence; 1.6% of 76,000 active; Atrial natriuretic peptide receptor 1 (Homo sapiens), P16066; Potency, µM (top dose mostly 46.3 µM), for the others: top-dose activity change, negative = inhibition, actives largely listed as inhibitors; AID 1347048, 2019; calls by dose curve; also: nearly all actives have a fitted effect of over 60% in size
# Target sequence (P16066 whole entry, looked up): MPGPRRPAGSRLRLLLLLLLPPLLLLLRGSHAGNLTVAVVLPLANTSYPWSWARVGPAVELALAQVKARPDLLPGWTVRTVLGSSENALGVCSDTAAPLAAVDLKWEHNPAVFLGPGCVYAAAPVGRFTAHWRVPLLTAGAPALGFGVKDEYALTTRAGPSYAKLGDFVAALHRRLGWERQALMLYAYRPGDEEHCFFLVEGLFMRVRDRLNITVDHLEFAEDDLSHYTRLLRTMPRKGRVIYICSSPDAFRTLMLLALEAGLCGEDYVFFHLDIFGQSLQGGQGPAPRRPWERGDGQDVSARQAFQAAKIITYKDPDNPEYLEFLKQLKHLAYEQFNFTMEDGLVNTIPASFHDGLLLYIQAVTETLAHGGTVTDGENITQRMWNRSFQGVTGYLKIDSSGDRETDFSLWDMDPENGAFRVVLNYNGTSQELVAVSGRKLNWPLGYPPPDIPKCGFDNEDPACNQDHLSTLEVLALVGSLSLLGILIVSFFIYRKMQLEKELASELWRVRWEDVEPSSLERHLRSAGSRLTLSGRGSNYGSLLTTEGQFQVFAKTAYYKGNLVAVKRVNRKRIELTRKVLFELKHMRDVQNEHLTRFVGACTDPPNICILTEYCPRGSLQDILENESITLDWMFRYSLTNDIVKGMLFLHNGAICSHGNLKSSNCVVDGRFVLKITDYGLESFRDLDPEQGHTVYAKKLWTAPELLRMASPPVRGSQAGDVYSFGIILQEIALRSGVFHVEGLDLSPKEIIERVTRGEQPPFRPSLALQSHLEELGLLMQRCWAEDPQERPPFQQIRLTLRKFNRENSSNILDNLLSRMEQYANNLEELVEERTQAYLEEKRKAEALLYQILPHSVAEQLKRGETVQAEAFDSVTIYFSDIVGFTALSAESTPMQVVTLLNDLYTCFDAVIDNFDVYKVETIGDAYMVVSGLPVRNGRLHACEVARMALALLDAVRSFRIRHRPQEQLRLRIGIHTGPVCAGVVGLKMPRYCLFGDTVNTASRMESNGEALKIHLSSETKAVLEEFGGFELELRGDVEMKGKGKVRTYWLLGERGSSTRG
#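 Compound pre-incubated 30 min at room temperature on GloSensor-loaded HEK293 cells stably carrying hNpr1 and the pGS-40F cGMP biosensor. Stimulation uses hNppA at 0.1 nM final; luminescence is taken at baseline and 20 min post-agonist.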
# Numbers without * were called inactive; i = inactive; ? = inconclusive; · = not tested or not shown; [ ] = remark or other dose. Compounds with a hit are over-represented: about 10% of the library has one in this group of screens. Unless noted, calls follow the shape of the dose curve; as a rule, active = well fitted curve in the direction sought with a large enough effect; inconclusive = small, poorly fitted or top-dose-only effect, or another doubt; inactive = no such curve, though single readings can be large; an effect the other way counts as inactive or inconclusive. % is scaled to controls: 0 for no effect and ±100 for the full control effect; potency is read from the fitted curve at half-maximal effect.
SMILES,GPT2 inhibitor,Luciferase inh,3T3 cytotox,HEK293 tox,NPR1 antag
O=C(Nc1cccc(C(F)(F)F)c1)N[C@H]1[C@H](O)[C@@H](Oc2ccccc2)[C@@H]2OC[C@H]1O2,?,i,79µM*,?,-28%[70.6 µM]
COc1ccc(C(=O)N2CC(N(C)c3ccccc3C)C2)cc1,-12%[88.5 µM],i,?,?,5%[70.6 µM]
COc1ccc(N2CCN(C(=O)CCc3ccnc(N4CCOCC4)c3)CC2)cc1,-28%,i,-18%,-11%,-21%
O=C(NC1CC1)c1nc(-c2cccc(C(F)(F)F)c2)c2cnccn12,i,i,-24%,79µM*,-5%
O=C(CCn1cnc2ccccc2c1=O)NC1CCCN(CCc2ccccc2)C1 (centres undefined),i,i,0%,-2%,-2%
Cc1cccc(N2CCN(C(=O)c3ccc4c(c3)N(C)C3CCCCCN3C4=O)CC2)c1 (centres undefined),i,i,?,40µM*,-7%
COCCNC(=O)c1nc2sccn2c1-c1cccc(C(F)(F)F)c1,4%,·,-8%,4%,·
CC1(C(=O)NCc2ccc(F)cc2)CCCc2cnc(Nc3cccnc3)nc21 (centres undefined),1%[88.5 µM],i,?,-16%[172 µM],-9%[70.6 µM]
CC(C)c1nc2c(c(-c3ccc(Cl)cc3)n1)CCN(Cc1ccc(C#N)cc1)CC2,-9%,·,?,40µM*,·
Cc1noc(C)c1-c1cc2cc(C(C)C)oc2c(-c2c(C)noc2C)n1,0%[88.5 µM],i,?,?,-4%[70.6 µM]
Cc1cc(C)cc(-c2ccccc2CN)c1,-1%[88.5 µM],·,?,112µM*,·
CC1(COc2ccc3[nH]ccc3c2)COc2ccc(C(=O)Nc3cccnc3)cc2N1 (centres undefined),i,i,89µM*,100µM*,?
c1cncc(Nc2cc3c(cn2)CN(Cc2cccs2)CCN3)c1,-23%[88.5 µM],?,?,?,2%[70.6 µM]
COCC1CN(C2CCC2)CC12CCN(C(=O)c1ccccc1Cl)CC2 (centres undefined),-11%,i,?,79µM*,-2%
CS(=O)(=O)c1ccc(CC(=O)N[C@H](c2ccccn2)C2CC(O)C2)cc1 (some centres undefined),?,i,2%,-3%,-18%
CN1CCN(C(=O)c2cc3c(s2)CCN(C(=O)c2ccc(Cl)cc2)C3)CC1,-8%,i,?,?,0%
COCc1nc2nc(-c3ccccc3)c(-c3ccc(N4CCN(C)CC4)nc3)cc2n1C,-26%[88.5 µM],?,?,?,14µM*
O=C(Nc1ccccc1)N1CCN(c2nccc(Nc3ccccc3Cl)n2)CC1,?,·,?,50µM*,·
Cc1nnc2ccc(N3CCCC(NC(=O)c4ccccc4)C3)nn12 (centres undefined),·,·,-13%[138 µM],-5%[172 µM],·
O=C1NCc2ccccc2CC12CCN(Cc1ccccc1Br)C2 (centres undefined),4%,·,-17%,?,·
NCc1ccc(-c2cccc(O)c2)cc1,4%[88.5 µM],·,89µM*,89µM*,·
COc1ccc([C@H]2C[C@@H](O)[C@@H](O)[C@@H]2NS(=O)(=O)c2ccc(C(F)(F)F)cc2)cc1,2%[88.5 µM],i,-28%[174 µM],100µM*,2%[70.6 µM]
Cc1ccc(C2Cn3cnc(C(=O)N4CCC(C(=O)NCc5ccccc5Cl)CC4)c3CO2)cc1 (centres undefined),i,35µM*,-34%,?,-6%
COc1ccccc1-c1ccc(CN2CCC(NC(=O)c3ccccn3)C2)cc1 (centres undefined),i,·,?,?,·
CN1CC(=O)N(c2ccc(Cl)cc2)Cc2c1ncnc2N1CCc2ccccc2C1,i,i,?,?,-7%
SMILES,GPT2 inhibitor,Luciferase inh,3T3 cytotox,HEK293 tox,NPR1 antag
COc1ccc(NC(=O)N2CCc3c(C(=O)NC(C)C)cccc32)cc1,i,0.28µM*,?,25µM*,2.5µM*
CNC(=O)[C@@H]1CN(Cc2ccc(Cl)cc2F)C[C@H]1CO,i,i,-18%,-14%,3%
O=C(NCc1cccc(C(F)(F)F)c1)c1ccc2nnc(-c3cccc(C(F)(F)F)c3)n2c1,-21%,·,?,?,·
COc1ccc(C(CC(=O)NCCC(C)C)c2c[nH]c3ccccc23)c(OC)c1 (centres undefined),i,i,?,?,-19%
Cc1ccc(CNC(=O)C2CCc3nc(N4CCN(C(=O)C(C)C)CC4)sc3C2)o1 (centres undefined),i,i,-17%,79µM*,-4%
CCOCCCNC(=O)N1CC(Oc2cccc(-c3nc(C)no3)c2)C1,i,i,-30%,9%,4%
O=C1Nc2ccccc2CC12CCCCN2Cc1ccc(F)cc1 (centres undefined),-7%[88.5 µM],i,?,79µM*,-2%[70.6 µM]
COc1ccc(F)cc1-c1cccc(C(=O)NCCNC(=O)c2cccc(Cl)c2)c1,3%,·,?,20µM*,·
Cc1ccc(N2CCC(NC(=O)Cc3cccc(F)c3)C2=O)cc1 (centres undefined),i,i,32µM*,25µM*,7%
Fc1ccc(CNc2cc3c(cn2)CN(Cc2ccncc2)CCN3)cc1,4%[88.5 µM],i,-43%[138 µM],-51%[172 µM],2%[70.6 µM]
CCOc1ccc(CC(=O)NCCn2ccn3nc(-c4ccc(C)cc4C)cc3c2=O)cc1,-8%,25µM*,?,?,?
COc1ccc(C)cc1NC(=O)N1C[C@@H](F)C[C@H]1C(=O)N1CCCCC1,4%,i,35µM*,1%,-13%
COCCN1Cc2nc(Nc3ccc(F)c(Cl)c3)ccc2OCC1=O,-8%[88.5 µM],i,?,100µM*,-2%[70.6 µM]
CC1=C[C@@H](CN2CCN(CCO)CC2)[C@H](C(C)C)C[C@H]1Cc1nnc(-c2ccncc2)o1,?,i,?,45µM*,1%
COc1ccc(-c2nc(-c3ccccc3)nc3c2CN(C(=O)C2CCCC2)CC3)cc1,i,i,?,35µM*,5%
COc1ccc(-c2nnc(C[C@@H]3C[C@@H](C(C)C)[C@H](CNCc4ccco4)C=C3C)o2)cc1,i,i,?,45µM*,?
O=C(NCc1cccnc1)c1cc(-c2ccc(F)cc2)c2nncn2n1,i,·,-2%,i,·
O=C(c1ccccc1F)N1CCC2(CC1)CN(Cc1ccccc1)CC2CO (centres undefined),-3%,i,?,79µM*,-15%
CCOc1ccc(C(=O)N2CCC(n3cc(-c4nc(-c5ccccc5)no4)nn3)CC2)cc1,i,?,-23%,?,-25%
CN(C)CCNC(=O)c1nc2nc(-c3ccccc3)c(Nc3ccc(F)cc3)cc2n1C,i,i,?,56µM*,2%[70.6 µM]
